# Measured values published in PMC7862700, “An all-to-all approach to the identification of sequence-specific readers for epigenetic DNA modifications on cytosine”.
# Assays:
# Assay in all cases: DAPPL (digital affinity profiling via proximity ligation, sequencing); 10 mM Tris-HCl pH 7.5, 50 mM NaCl, 1 mM DTT, 4% glycerol, room temperature, 30 min; GST-TFs on glutathione beads, 16-mer random dsDNA library, 0.1% formaldehyde crosslink after washing; high values mean tight binding
# FEV = biological target: T1, FEV (Homo sapiens, UniProt Q99581 1-238); conditions: protein: recombinant; tags: N-terminal GST; dsDNA, one strand shown
# T1 sequence: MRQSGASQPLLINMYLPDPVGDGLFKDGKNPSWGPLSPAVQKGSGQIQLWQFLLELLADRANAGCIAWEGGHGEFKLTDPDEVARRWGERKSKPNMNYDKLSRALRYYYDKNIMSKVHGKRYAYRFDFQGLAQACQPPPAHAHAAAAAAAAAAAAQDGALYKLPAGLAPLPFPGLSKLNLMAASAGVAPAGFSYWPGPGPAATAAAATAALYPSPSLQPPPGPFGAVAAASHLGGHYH
# Method in brief: (§1)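 Human transcription factors were made in yeast as GST fusions, captured on glutathione beads and barcoded with DNA. With a tag-only sample included, the pool was incubated with 200 nmole of a random double-stranded 16-mer DNA library in Tris/NaCl/DTT/glycerol buffer at room temperature for 30 min, then crosslinked with 0.1% formaldehyde after washing, ligated by proximity, amplified and sequenced. For binding signal, each hexamer's read frequency for a factor is divided by its frequency for the tag-only sample.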
# ETV5 = ETV5 (Homo sapiens, UniProt P41161 1-510); conditions: protein: recombinant; tags: N-terminal GST; dsDNA, one strand shown
# ETV5, sequence (P41161 whole entry): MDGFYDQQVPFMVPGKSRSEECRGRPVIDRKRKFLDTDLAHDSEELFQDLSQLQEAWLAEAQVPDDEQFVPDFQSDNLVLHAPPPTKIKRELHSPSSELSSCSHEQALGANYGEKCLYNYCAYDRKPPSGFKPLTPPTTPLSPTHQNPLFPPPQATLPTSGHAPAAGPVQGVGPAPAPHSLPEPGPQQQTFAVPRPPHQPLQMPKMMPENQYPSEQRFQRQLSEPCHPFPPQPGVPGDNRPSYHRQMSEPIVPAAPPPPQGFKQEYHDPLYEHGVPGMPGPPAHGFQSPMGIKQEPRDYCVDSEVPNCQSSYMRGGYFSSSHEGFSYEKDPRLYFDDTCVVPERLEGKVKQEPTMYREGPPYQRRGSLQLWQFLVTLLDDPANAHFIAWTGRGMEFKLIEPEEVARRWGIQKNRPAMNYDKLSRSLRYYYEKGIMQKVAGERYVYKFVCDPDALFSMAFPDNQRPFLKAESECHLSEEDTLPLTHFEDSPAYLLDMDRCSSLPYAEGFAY
# Method in brief: as §1
# HSF1 = HSF1 (Homo sapiens, UniProt Q00613 1-529); conditions: protein: recombinant; tags: N-terminal GST; chain copies: 3; dsDNA, one strand shown
# HSF1, sequence (Q00613 whole entry): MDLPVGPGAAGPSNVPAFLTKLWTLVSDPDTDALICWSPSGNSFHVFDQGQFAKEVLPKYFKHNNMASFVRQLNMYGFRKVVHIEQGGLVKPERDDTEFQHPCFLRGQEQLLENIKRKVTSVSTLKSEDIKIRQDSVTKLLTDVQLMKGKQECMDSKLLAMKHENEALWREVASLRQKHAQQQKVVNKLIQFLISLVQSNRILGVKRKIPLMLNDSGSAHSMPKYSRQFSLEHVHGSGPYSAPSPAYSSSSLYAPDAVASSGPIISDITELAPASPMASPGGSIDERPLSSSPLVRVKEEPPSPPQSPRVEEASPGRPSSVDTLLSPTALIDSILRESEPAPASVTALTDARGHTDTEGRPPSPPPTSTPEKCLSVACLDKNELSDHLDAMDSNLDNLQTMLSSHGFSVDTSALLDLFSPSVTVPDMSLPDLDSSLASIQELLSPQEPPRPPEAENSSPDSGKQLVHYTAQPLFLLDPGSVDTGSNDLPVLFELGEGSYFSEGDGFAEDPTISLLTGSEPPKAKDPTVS
# Method in brief: as §1
# SPIC = biological target: T2, SPIC (Homo sapiens, UniProt Q8N5J4 1-248); conditions: protein: recombinant; tags: N-terminal GST; dsDNA, one strand shown
# T2 sequence: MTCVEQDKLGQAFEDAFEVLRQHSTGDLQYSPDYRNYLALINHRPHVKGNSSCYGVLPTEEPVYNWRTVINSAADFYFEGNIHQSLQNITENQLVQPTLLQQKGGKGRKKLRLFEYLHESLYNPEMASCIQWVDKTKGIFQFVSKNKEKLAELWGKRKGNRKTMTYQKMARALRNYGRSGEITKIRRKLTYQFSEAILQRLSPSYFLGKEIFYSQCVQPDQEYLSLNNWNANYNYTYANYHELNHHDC
# Method in brief: as §1
# ELF4 = ELF4 (Homo sapiens, UniProt Q99607 1-663); conditions: protein: recombinant; tags: N-terminal GST; dsDNA, one strand shown
# ELF4, sequence (Q99607 whole entry): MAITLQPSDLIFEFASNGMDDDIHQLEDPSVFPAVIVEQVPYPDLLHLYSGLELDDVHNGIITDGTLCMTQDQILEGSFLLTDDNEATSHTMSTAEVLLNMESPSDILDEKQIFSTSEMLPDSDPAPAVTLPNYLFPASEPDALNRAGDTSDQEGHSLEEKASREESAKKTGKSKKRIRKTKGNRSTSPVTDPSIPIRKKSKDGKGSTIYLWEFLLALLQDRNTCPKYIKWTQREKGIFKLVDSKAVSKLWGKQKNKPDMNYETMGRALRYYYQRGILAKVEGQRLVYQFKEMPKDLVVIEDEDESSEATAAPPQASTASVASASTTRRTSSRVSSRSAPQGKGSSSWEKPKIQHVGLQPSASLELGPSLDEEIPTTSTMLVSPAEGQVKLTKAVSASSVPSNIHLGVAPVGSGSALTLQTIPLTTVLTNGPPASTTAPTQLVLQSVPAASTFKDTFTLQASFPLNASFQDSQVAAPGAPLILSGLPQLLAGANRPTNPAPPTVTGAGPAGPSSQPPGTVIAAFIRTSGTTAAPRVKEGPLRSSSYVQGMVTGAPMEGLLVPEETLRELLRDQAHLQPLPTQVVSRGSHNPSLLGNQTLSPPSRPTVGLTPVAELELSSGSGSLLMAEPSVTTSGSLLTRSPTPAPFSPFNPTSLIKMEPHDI
# Method in brief: as §1
# ELK4 = biological target: T3, ELK4 (Homo sapiens, UniProt P28324-2 1-405); conditions: protein: recombinant; tags: N-terminal GST; dsDNA, one strand shown
# T3 sequence: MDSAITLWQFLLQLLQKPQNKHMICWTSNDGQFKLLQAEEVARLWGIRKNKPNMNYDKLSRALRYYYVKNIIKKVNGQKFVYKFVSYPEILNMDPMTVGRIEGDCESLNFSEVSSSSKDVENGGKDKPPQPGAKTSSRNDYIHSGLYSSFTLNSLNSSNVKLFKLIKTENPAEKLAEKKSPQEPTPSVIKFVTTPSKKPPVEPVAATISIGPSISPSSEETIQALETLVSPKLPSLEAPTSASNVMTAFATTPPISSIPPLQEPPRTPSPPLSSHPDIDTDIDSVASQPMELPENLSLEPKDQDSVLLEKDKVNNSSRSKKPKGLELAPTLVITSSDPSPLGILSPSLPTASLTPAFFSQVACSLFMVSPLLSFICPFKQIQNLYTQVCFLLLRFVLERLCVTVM
# Method in brief: as §1
# ETV2 = biological target: T4, ETV2 (Homo sapiens, UniProt O00321 1-342); conditions: protein: recombinant; tags: N-terminal GST; dsDNA, one strand shown
# T4 sequence: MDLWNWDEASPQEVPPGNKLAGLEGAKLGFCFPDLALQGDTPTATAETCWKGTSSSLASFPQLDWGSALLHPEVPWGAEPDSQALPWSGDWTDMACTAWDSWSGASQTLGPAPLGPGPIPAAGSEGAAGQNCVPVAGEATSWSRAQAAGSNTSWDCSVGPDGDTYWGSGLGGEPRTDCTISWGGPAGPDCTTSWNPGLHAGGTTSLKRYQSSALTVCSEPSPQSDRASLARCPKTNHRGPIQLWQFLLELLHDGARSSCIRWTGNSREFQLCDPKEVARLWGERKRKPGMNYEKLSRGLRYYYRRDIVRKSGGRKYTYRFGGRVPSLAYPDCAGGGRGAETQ
# Method in brief: as §1
# ELF3 = biological target: T5, ELF3 (Homo sapiens, UniProt P78545 1-371); conditions: protein: recombinant; tags: N-terminal GST; dsDNA, one strand shown
# T5 sequence: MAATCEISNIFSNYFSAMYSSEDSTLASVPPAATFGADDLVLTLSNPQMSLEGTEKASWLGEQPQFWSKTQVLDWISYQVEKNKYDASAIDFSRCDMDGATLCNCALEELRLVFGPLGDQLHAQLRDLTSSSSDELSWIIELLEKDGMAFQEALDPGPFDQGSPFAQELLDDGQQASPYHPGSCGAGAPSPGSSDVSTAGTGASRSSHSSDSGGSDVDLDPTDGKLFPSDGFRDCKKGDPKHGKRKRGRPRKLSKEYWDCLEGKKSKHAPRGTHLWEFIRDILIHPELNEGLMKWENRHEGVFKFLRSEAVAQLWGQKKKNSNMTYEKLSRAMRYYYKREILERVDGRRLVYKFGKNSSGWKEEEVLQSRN
# Method in brief: as §1
# CRX = CRX (Homo sapiens, UniProt O43186 1-299); conditions: protein: recombinant; tags: N-terminal GST; dsDNA, one strand shown
# CRX, sequence (O43186 whole entry): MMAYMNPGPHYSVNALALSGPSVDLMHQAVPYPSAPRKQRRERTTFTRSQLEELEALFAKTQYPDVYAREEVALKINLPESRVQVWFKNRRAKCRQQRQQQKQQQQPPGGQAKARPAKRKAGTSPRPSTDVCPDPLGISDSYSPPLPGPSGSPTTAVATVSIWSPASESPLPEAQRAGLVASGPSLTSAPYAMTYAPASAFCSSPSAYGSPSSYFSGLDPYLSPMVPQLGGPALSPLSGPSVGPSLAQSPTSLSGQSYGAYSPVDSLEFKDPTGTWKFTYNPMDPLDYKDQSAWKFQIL
# Method in brief: as §1
# ETV1 = ETV1 (Homo sapiens, UniProt P50549 1-477); conditions: protein: recombinant; tags: N-terminal GST; dsDNA, one strand shown
# ETV1, sequence (P50549 whole entry): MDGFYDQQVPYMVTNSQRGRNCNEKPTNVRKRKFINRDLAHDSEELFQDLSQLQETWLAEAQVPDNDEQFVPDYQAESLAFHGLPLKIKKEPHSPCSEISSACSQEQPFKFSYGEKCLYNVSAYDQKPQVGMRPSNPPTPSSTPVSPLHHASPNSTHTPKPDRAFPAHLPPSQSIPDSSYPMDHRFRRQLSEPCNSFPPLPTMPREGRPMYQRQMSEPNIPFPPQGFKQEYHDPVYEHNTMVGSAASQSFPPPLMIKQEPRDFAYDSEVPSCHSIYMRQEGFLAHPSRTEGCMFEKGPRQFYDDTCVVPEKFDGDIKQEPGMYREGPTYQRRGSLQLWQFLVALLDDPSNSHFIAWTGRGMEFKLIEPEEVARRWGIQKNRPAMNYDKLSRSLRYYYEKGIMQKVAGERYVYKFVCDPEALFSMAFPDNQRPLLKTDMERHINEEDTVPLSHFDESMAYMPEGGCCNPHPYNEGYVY
# Method in brief: as §1
# ERF = biological target: T6, ERF (Homo sapiens, UniProt P50548 1-548); conditions: protein: recombinant; tags: N-terminal GST; dsDNA, one strand shown
# T6 sequence: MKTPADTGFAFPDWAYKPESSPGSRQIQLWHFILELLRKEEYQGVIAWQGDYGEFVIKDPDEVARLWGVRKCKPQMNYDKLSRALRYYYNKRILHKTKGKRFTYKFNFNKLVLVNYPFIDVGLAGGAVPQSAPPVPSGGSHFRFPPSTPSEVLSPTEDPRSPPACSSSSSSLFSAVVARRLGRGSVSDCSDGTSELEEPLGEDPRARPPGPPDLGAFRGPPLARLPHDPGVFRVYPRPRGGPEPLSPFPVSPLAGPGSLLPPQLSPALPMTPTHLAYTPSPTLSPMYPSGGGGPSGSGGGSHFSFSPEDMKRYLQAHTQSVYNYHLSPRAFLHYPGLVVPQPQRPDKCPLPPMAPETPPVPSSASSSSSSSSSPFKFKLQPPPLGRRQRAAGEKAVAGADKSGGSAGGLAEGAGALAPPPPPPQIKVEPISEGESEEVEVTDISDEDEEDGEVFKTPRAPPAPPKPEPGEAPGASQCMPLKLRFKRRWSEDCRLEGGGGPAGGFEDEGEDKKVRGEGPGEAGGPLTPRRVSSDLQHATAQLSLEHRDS
# Method in brief: as §1
# ETV3L = biological target: T7, ETV3L (Homo sapiens, UniProt Q6ZN32 1-361); conditions: protein: recombinant; tags: N-terminal GST; dsDNA, one strand shown
# T7 sequence: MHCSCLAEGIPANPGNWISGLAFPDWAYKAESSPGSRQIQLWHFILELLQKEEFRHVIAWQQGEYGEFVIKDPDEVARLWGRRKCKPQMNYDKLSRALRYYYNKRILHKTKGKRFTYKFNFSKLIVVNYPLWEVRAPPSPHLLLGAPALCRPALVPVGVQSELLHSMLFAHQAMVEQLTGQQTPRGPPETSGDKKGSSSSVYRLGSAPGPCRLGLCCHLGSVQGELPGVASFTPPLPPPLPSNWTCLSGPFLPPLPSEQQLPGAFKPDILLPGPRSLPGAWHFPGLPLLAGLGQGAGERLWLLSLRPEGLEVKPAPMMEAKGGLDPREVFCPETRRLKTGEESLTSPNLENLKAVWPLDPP
# Method in brief: as §1
# ETS2 = biological target: T8, ETS2 (Homo sapiens, UniProt P15036 1-469); conditions: protein: recombinant; tags: N-terminal GST; dsDNA, one strand shown
# T8 sequence: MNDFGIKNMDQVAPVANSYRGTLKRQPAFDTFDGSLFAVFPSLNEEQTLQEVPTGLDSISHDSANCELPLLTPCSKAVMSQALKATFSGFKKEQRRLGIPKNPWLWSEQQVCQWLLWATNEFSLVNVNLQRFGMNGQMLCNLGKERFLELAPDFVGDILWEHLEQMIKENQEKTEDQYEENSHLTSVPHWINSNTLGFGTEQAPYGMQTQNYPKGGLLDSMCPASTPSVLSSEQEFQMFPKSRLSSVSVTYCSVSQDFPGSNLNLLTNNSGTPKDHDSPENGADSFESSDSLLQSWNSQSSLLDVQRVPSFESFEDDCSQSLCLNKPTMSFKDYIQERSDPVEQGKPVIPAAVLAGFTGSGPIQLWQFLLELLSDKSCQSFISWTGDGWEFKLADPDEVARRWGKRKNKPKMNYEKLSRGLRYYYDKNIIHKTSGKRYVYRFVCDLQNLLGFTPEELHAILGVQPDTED
# Method in brief: as §1
# SPDEF = biological target: T9, SPDEF (Homo sapiens, UniProt O95238 1-335); conditions: protein: recombinant; tags: N-terminal GST; dsDNA, one strand shown
# T9 sequence: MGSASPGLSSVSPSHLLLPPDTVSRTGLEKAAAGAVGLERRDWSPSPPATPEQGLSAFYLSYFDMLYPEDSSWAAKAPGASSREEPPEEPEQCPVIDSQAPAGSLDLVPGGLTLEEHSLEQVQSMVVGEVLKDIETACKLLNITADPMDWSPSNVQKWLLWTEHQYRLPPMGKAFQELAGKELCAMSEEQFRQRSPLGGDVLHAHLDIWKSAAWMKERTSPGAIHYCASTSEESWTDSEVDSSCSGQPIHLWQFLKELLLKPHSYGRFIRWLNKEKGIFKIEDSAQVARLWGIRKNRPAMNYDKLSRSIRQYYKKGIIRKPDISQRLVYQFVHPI
# Method in brief: as §1
# ETV7 = biological target: T10, ETV7 (Homo sapiens, UniProt Q9Y603 1-341); conditions: protein: recombinant; tags: N-terminal GST; dsDNA, one strand shown
# T10 sequence: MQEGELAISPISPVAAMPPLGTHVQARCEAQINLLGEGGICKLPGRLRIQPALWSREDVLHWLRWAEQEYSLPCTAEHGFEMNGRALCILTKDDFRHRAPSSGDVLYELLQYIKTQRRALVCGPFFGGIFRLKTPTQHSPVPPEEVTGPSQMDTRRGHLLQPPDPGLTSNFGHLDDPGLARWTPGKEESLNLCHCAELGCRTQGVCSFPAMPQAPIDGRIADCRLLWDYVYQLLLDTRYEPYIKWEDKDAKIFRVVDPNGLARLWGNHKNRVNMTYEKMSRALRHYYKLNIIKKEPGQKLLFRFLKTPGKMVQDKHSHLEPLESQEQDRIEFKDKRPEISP
# Method in brief: as §1
# ELF5 = biological target: T11, ELF5 (Homo sapiens, UniProt Q9UKW6-2 1-255); conditions: protein: recombinant; tags: N-terminal GST; dsDNA, one strand shown
# T11 sequence: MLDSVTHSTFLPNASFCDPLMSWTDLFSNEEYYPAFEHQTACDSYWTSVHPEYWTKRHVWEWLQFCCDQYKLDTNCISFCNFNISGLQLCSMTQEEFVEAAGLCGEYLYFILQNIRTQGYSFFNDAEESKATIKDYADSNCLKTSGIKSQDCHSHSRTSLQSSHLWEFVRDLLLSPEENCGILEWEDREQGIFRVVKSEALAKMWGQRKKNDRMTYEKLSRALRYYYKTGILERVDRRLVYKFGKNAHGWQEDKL
# Method in brief: as §1
# ETV3 = biological target: T12, ETV3 (Homo sapiens, UniProt P41162-2 1-143); conditions: protein: recombinant; tags: N-terminal GST; dsDNA, one strand shown
# T12 sequence: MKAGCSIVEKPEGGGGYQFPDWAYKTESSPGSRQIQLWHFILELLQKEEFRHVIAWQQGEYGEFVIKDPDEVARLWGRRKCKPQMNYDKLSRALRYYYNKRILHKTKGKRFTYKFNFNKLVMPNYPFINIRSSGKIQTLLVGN
# Method in brief: as §1
# ETV6 = ETV6 (Homo sapiens, UniProt P41212 1-452); conditions: protein: recombinant; tags: N-terminal GST; dsDNA, one strand shown
# ETV6, sequence (P41212 whole entry): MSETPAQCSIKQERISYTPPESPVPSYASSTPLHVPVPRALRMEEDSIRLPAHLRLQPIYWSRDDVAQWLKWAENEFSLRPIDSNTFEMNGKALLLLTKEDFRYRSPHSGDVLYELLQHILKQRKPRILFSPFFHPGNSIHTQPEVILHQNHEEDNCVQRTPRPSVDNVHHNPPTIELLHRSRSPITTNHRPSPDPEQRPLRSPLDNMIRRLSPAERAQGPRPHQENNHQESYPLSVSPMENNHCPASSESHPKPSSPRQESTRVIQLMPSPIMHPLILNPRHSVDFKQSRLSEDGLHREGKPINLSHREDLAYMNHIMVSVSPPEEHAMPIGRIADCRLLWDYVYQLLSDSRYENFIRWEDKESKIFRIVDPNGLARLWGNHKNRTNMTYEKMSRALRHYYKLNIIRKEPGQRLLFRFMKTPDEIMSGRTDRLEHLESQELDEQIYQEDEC
# Method in brief: as §1
sequence,measurement,setting,value
AATGTA,binding signal,FEV,"1.12 fold enrichment (6-mer frequency, TF over GST control)"
same,binding signal,ETV5,"1.11 fold enrichment (6-mer frequency, TF over GST control)"
same,binding signal,HSF1,"1.16 fold enrichment (6-mer frequency, TF over GST control)"
same,binding signal,SPIC,"1.12 fold enrichment (6-mer frequency, TF over GST control)"
same,binding signal,ELF4,"1.11 fold enrichment (6-mer frequency, TF over GST control)"
same,binding signal,ELK4,"1.32 fold enrichment (6-mer frequency, TF over GST control)"
same,binding signal,ETV2,"1.32 fold enrichment (6-mer frequency, TF over GST control)"
same,binding signal,ELF3,"1.16 fold enrichment (6-mer frequency, TF over GST control)"
same,binding signal,CRX,"1.1 fold enrichment (6-mer frequency, TF over GST control)"
same,binding signal,ETV1,"1.23 fold enrichment (6-mer frequency, TF over GST control)"
same,binding signal,ERF,"1.14 fold enrichment (6-mer frequency, TF over GST control)"
same,binding signal,ETV3L,"1.1 fold enrichment (6-mer frequency, TF over GST control)"
same,binding signal,ETS2,"1.25 fold enrichment (6-mer frequency, TF over GST control)"
same,binding signal,SPDEF,"1.2 fold enrichment (6-mer frequency, TF over GST control)"
same,binding signal,ETV7,"1.15 fold enrichment (6-mer frequency, TF over GST control)"
same,binding signal,ELF5,"1.21 fold enrichment (6-mer frequency, TF over GST control)"
same,binding signal,ETV3,"1.17 fold enrichment (6-mer frequency, TF over GST control)"
same,binding signal,ETV6,"1.15 fold enrichment (6-mer frequency, TF over GST control)"
